TRPML1 inh: qHTS for Inhibitors of the Human Mucolipin Transient Receptor Potential 1 (TRPML1); Mucolipin-1 (Homo sapiens), Q9GZU1; TRPML1-inducible cells, Ca2+ dye fluorescence, FDSS; active compounds read low; inhibition of EC80 agonist-evoked calcium signal; activity change, negative = inhibition, % (no concentration beside the values); 390,000 tested, 0.02% active; AID 624415, 2012; in the data active = activity change below about -50%; inconclusive = between about -30% and that limit;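 also: stimulus is agonist 54-4 at its EC80 concentration; % is scaled to controls: 0 for no effect and ±100 for the full control effect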
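Tet-induced TRPML1-DL cells loaded with Ca8 no-wash calcium dye were read kinetically on FDSS. Compound addition was followed by EC80 agonist 54-4 (4 uM final); inhibition was read over 110 s.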
TRPML1 agonist: qHTS for Agonists of the Human Mucolipin Transient Receptor Potential 1 (TRPML1); 410,000 tested, 0.12% active; Mucolipin-1 (Homo sapiens), Q9GZU1; activation, % (no concentration beside the values); TRPML1-expressing cells, Ca2+ dye fluorescence, FDSS; AID 624414, 2012; in the data active = activation above about 50%; inconclusive = mostly about 30% to 49%; also: 0% is about no effect
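TRPML1-DL cells, Tet-induced overnight (~16 h, 37 degrees C), loaded 45-90 min at room temperature with Ca8 no-wash calcium dye plus quencher. FDSS fluorescence: 10 s baseline, compound pin-transfer, 110 s agonist read, then EC80 54-4 (4uM final) and 110 s antagonist read.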
TRPV1 ag: HTS Assay for Compounds that Act as Agonists of the Vanilloid Receptor 1; TRPV1-expressing cells, Fluo-8 calcium influx, agonist mode; activation, % at 8.33 µM; 320,000 tested, 0.19% active; in the data active = activation above about 80%; inconclusive = between about 30% and that limit; also: 0% is about no effect
Target sequence (Q8NER1 whole entry, looked up): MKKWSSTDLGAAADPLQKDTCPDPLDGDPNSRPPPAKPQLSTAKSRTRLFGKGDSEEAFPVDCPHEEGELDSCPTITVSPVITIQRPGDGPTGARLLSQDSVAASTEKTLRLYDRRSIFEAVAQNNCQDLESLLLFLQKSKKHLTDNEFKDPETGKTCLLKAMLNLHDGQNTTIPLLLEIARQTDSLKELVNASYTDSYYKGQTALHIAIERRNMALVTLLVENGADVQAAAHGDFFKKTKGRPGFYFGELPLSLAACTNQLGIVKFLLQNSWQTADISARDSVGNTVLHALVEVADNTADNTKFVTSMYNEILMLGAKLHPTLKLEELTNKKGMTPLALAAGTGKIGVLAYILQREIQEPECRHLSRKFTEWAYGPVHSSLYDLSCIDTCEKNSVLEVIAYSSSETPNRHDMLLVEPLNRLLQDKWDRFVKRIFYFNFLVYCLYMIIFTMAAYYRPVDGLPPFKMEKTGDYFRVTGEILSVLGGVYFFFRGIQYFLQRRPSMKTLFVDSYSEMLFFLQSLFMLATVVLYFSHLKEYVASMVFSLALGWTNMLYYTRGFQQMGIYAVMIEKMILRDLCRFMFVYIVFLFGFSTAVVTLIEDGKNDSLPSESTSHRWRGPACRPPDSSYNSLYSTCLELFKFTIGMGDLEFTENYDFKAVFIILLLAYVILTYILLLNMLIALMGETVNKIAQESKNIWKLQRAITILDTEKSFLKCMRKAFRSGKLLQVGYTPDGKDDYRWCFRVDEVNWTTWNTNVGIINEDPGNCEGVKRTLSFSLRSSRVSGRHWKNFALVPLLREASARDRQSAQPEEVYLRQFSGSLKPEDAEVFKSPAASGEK
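Cells expressing TRPV1 were dye-loaded with Fluo-8 and read kinetically: 10 s baseline, 3 min after compound (agonist portion), then 2 min after EC20 capsaicin (allosteric enhancer portion). Calcium-bound dye fluorescence at 480/520 nm.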
TRPV1 PAM: HTS Assay for Compounds that Act as Potentiators of the Vanilloid Receptor 1 | TRPV1-expressing cells, Fluo-8 calcium influx, capsaicin EC20 potentiation | potentiation, % at 8.33 µM | 320,000 tested, 0.02% active | AID 540277, 2011; in the data active = potentiation above about 80%; inconclusive = between about 30% and that limit; also: 0% is about no effect
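Cells expressing TRPV1 were dye-loaded with Fluo-8 and read kinetically: 10 s baseline, 3 min after compound (agonist portion), then 2 min after EC20 capsaicin (allosteric enhancer portion). Calcium-bound dye fluorescence at 480/520 nm.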
TRHR PAM: qHTS for Small Molecule Agonists and Allosteric Enhancers of Human TRH Receptor: Primary Screen for Enhancers. TRHR cells, fluo-8 calcium fluorescence, EC20 TRH enhancement. 360,000 tested, 0.66% active. enhancement, % at 2 µM. Thyrotropin-releasing hormone receptor (Homo sapiens), P34981; in the data active = enhancement above about 30%; also: 0% is about no effect
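Enhancer read-out: after compound pinning and an initial kinetic agonist-mode read, an EC20 of TRH (10 nM final) was injected and fluo-8 calcium signal (Ex 480/Em 530) followed at 1 s/cycle for 100 cycles in TRHR-expressing cells.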
TRHR ag: qHTS for Small Molecule Agonists and Allosteric Enhancers of Human TRH Receptor: Primary Screen for Agonists; TRHR cells, calcium flux fluo-8, FDSS agonist mode; activation, % at 2 µM; 360,000 tested, 0.18% active; AID 493084, 2011; in the data active = activation above about 30%; also: 0% is about no effect
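Steps: seed TRHR cells overnight; add fluo-8 no-wash Ca dye, RT 30 min–1.5 h; record 10 s baseline; pin-transfer compounds; monitor fluorescence 1 cycle/s for the agonist window. Calcium increases flag candidate agonists.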
* = called active by the depositor; ? = inconclusive; · = no result given; ! = a repeat was not active. Hits are enriched below; roughly 0.96% of the tested compounds scored in any of these assays.

SMILES	TRPML1 inh	TRPML1 agonist	TRPV1 ag	TRPV1 PAM	TRHR PAM	TRHR ag
O=C(CSc1nnc(-c2cccc(Br)c2)o1)N1CCOCC1	-2	0	?	8	31*	-1
CCN(CC)c1ccccc1/C=C/[n+]1ccc(CCCCI)c2ccccc21	·	1	·	·	·	·
CC(C)C[C@H]1CN=C(N(C)C)N1CCc1cccc(F)c1	-17	0	·	·	·	·
Cc1cc(C(=O)Nc2cnn(Cc3ccc(Cl)cc3Cl)c2)no1	-11	1	?	-21	7	0
Cc1cc2c(s1)c1cnn(Cc3cccc(C(F)(F)F)c3F)c(=O)c1n2C	·	·	·	·	-3	0
COc1ccc(CN(Cc2ccccc2)C(=O)C2CC2)cc1COc1ccc(NC(C)=O)cc1	·	0	·	·	·	·
O=C(Nc1cccc2ncccc12)c1ccc(F)cc1	-6	0	-1	1	-6	1
C(=C\c1ccco1)/C1=NN(c2ccccc2)C(c2ccco2)C1 (stereo not given)	5	1	9	11	-2	10
Cc1ccc2cccc(O)c2n1	·	0	·	·	·	·
Oc1ccc2ccccc2c1C=Nc1ccccc1Br	-4	0	-1	10	-2	0
CCc1ccc(C(C(=O)NCCOC)N(C(=O)Cn2nnc3ccccc32)c2cccnc2)cc1 (stereo not given)	3	1	-1	25	3	0
Cc1cc(C)cc(NC(=O)c2ccc(S(=O)(=O)C(F)F)cc2)c1	7	1	?	-2	3	0
COCCN1C(=O)/C(=C/c2ccc(N3CCCC3)cc2C)SC1=S	-15	29	26	7	24	53*
CC(=O)c1ccc(S(=O)(=O)N2CCN(c3nc(-c4cccnc4)nc4ccccc34)CC2)cc1	-14	0	-3	7	35*	1
COc1cccc(CN2CCN(Cc3cc(OC)c(OC)c(OC)c3)CC2)c1OC	7	0	0	-1	7	-1
COc1ccc(C(=O)Nc2nc3n(n2)C(c2ccc(Cl)cc2)C=C(c2ccccc2)N3)cc1OC (stereo not given)	-1	14	·	·	7	30*
Cc1ccc(-n2ncc3c(NCCCn4ccnc4)ncnc32)cc1	-1	0	·	·	31*	0
CC(=O)c1ccc(NC(=O)c2cnn3c2NC(=C2CC2)C=C3C(F)F)cc1	·	0	·	·	·	·
COc1ccc(CN(Cc2ccccc2)C(=O)c2ccncc2)cc1COc1ccc(NC(C)=O)cc1	·	0	·	·	·	·
Cc1ccc(S(=O)(=O)Oc2ccc(/C=C3/C(=N)N4C(=NC3=O)SN=C4S(C)(=O)=O)cc2)cc1	11	1	0	8	6	-1
CN(C)c1ccc(N=Cc2nc(-c3ccccc3)oc2OC(=O)c2cccc(Cl)c2)cc1	9	3	80*	-11	-2	7
COc1ccc(C(=O)Nc2cccc(-c3ccc(N4CCOCC4)nn3)c2)cc1	2	-1	-2	-35	37*	0
COC(=O)c1ccc(NC(=O)c2ccccc2OCC(=O)Nc2ccc(Br)cc2)cc1	·	0	·	·	·	·
Cc1ccc(C)c(S(=O)(=O)N2CCN(C(=O)C3CCN(c4ncnc5sc(C)c(C)c45)CC3)CC2)c1	-8	74*	7	7	34*	1
C(=C\c1ccnc2ccccc12)/c1ccc(N(Cc2ccccc2)Cc2ccccc2)cc1	·	8	·	·	·	·
SMILES	TRPML1 inh	TRPML1 agonist	TRPV1 ag	TRPV1 PAM	TRHR PAM	TRHR ag
CCOC(=O)CCC(NC(=O)CCCC(=O)NC(CCC(=O)OCC)C(=O)OCC)C(=O)OCC (stereo not given)	-11	0	0	0	1	1
CCOC(=O)c1cc2n(c1/N=C/N(C)C)-c1ccccc1C2=O	-22	?	?	-22	-2	85*
CCOc1ccc(C(=O)Nc2cccc(-c3nc4cc(Cl)cc(Cl)c4o3)c2)cc1	8	-1	·	·	35*	0
N#CC1(P(=O)(c2ccccc2)c2ccccc2)CCCC1	25	7	-4	111*	4	-1
CC(=O)Nc1sc(N/N=C\c2ccc(O)cc2)nc1-c1cccs1	18	0	-2	15	-3	0
CC(C)[C@H](NC(=O)N1CC(=O)Nc2ccccc21)C(=O)N[C@H](C(=O)O)c1ccccc1	-7	0	-3	-1	30*	0
CC(C)(C)C(=O)OCCNc1nc(-c2cccs2)nc2ccccc12	·	0	·	·	·	·
CCC(=Nc1ccccc1)C1=C(O)CC(C)(C)CC1=O	·	·	9	105*	0	0
c1cc(C2CCN(Cc3nc(-c4ccc5c(c4)OCO5)no3)CC2)ccn1	-18	1	2	3	35*	1
CN(C)/C=N/c1nc2nccc(-c3ccccn3)n2n1	-3	-1	1	-16	34*	0
O=C(O)c1sc2cc(C(F)(F)F)cnc2c1-c1ccccn1	-10	0	-3	0	8	0
O=C1c2cc([N+](=O)[O-])ccc2-c2ncccc21	-57*	1	2	-1	-7	0
Cc1sc2ccccc2[n+]1Cc1ccccc1	·	-1	·	·	·	·
COc1nc(N2CCCC2)nc(-n2nnc(C(C)=O)c2C)n1	-16	-1	0	-37	1	0
O=C(CN1CCOCC1)Nc1nc(-c2ccccc2)cs1	24	1	85*	-13	-5	0
CC1CCN(S(=O)(=O)c2cccc(S(=O)(=O)N3CCOCC3)c2)CC1	-13	1	3	-1	5	0
Cc1cc(NC(=O)c2ccc3c(c2)OCO3)ccc1NC(=O)c1ccccc1	13	1	0	2	-1	0
CCOC(=O)[C@H]1[C@H]2COc3ccc(Cl)cc3[C@@H]2N2C(=O)c3ccc(C)cc3NC(=O)[C@@]12C	8	0	99*	?	-1	0
C/C(=N\NC(=O)c1nnn(-c2nonc2N)c1-c1ccc2c(c1)OCO2)c1cccs1	4	3	-4	-8	31*	13
O=C(CN1C2CCCC1CC(NC(=O)c1ccccc1)C2)Nc1ccccc1 (stereo not given)	8	-1	-2	6	40*	-2
CC(=O)c1cccc(NC(=O)Nc2nc(C)cc(C)n2)c1	4	0	3	13	33*	-1
N#Cc1ccc(NC(=O)CCc2ccc(S(=O)(=O)N3CCOCC3)cc2)cc1	5	0	102*	-8	0	0

Bioassay records deposited in PubChem BioAssay by National Center for Advancing Translational Sciences (NCATS).
